Structures are written as SMILES. The campaign covered roughly 300,000 compounds. About 3,600 (1.2%) were called active. The list comes from a sample in which actives are over-represented; it also holds similar structures and randomly drawn compounds. Unmarked numbers belong to inactive results. Rule as the data show it: active = activation above about 30% (passing the limit was not always enough); inconclusive = no clear call, values can overlap the other calls.

These results are taken from PubChem BioAssay AID743398 (Broad Institute, 2014).

The assay is described as follows: activation of beta-catenin signaling reporter – cell-based, plate reader, single point, primary screen (AID 743398).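 Also: 0% = neutral control wells and 100% = positive control wells.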 The following applies: Wnt/beta-catenin reporter cell assay, activator, at 9.35 µM, active compounds read high.
As for `CC(=O)C1=C(C)N(Cc2ccccc2)C(=S)NC1c1cccc(Br)c1` (configuration not stated), the activation is -4.75%. The value for `O=C(CSc1nc2ccccc2o1)N/N=C/c1ccccc1C(=O)O` was 25.7%; that for `Cc1nc(NC(=O)C2CCCCC2)sc1C` was 37.5% (active).

`Cc1sc2ncnc(N3CCC(C(=O)NNC(=O)c4ccc(F)cc4)CC3)c2c1C`: the activation was 3.2%. As for `Cc1ccc(NC(=O)c2ccco2)cc1`, the figure is -2.54%. Consider `Cc1ccc(S(=O)(=O)N2CCN(C(=O)Cn3c(=O)cnc4ccccc43)CC2)c(C)c1`, for which the activation was 68.6% (active). `O=C(NCc1cccc(C(F)(F)F)c1)c1ccc2sc(COCCO)nc2c1`: the activation is 0.012%. `CC(C)C[C@H](NC(=O)C1CCC(CNC(=O)[C@@H]2CCCN2C(=O)OC(C)(C)C)CC1)C(=O)O` (some centres not stated): the activation was 1.33%.

Consider `CCc1c(C)nc2cc(C)[nH]n2c1=O`, for which the activation was -2.02%. As for `CO[C@@H]1CN(C)C(=O)c2cc(NC(=O)Nc3cc(F)ccc3F)ccc2OC[C@H](C)N(C(=O)c2ccccn2)C[C@@H]1C`, the figure is -7.29%; as for `CC(=O)c1ccc2c(c1)OCCOCCOc1ccc(C(C)=O)cc1OCCOCCO2`, 1.05%; as for `COc1cccc(-c2cc3nc(NCCOc4ccccc4Cl)n(C)c(=O)c3s2)c1`, 0.348%. The value for `CCC(C)N(C(=O)CSc1ncnc2c1cnn2-c1ccccc1)C1CCS(=O)(=O)C1` (configuration not stated) was 0.0855%; that for `O=C(COC(=O)c1ccc(O)cc1O)c1ccc2c(c1)OCCO2` was 53.6% (active). In the case of `COc1cccc(-c2nc3cc(C)ccc3o2)c1`, the activation was 40.6% (active). The value for `CCc1c(-c2ccc(F)cc2)ncn1Cc1cccc(-c2ccccc2)c1` was -4.88%; that for `Cc1cnc(NC(=O)c2ccc(Cl)nc2)s1` was 29%. As for `Cc1ccc2nc(-c3ccc(CN4CCC(n5cc(-c6ccccc6)[nH]c5=O)CC4)cc3)c(-c3ccccc3)nc2c1`, the figure is -0.633%; as for `Cc1cccc(C)c1NC(=O)CSc1ccc([N+](=O)[O-])cn1`, -1.27%. For the compound `COc1ccc(OC)c(C(O)c2nc3ccccc3n2C)c1` (configuration not stated), the activation was -0.171%. Consider `CC(C)CC1C(=O)N(Cc2cn(CC3CCCCC3)nn2)CCS(=O)(=O)N1Cc1ccc(-c2ccc(Cl)cc2)cc1` (configuration not stated), for which the activation is -6.32%.

On to `O=C(Nc1ccccc1F)c1ccc2c(c1)OCO2`, for which the activation is 44% (active).

Regarding `CCCn1c(N)c(C(=O)CSc2nnc(-c3cccnc3)n2-c2ccc(C)cc2C)c(=O)[nH]c1=O`, the activation is -2.6%.

As to `COC(=O)c1ccc(OC(=O)c2cnccn2)cc1`, the activation is -1.23%. As for `COC(=O)c1ccc(NC(=O)c2ccco2)cc1`, the figure is 58% (active). For `Cc1cccc(Nc2nc(-c3ccccc3)cs2)n1`, the activation was 19.7%. As for `COC(=O)c1ccc(-n2cnc3ccccc32)nc1`, the figure is 41.6% (active). The value for `COc1cc(/C=C2/C(=O)ON=C2C)ccc1OCc1cccc(F)c1` was 13.4%; that for `Cc1ccc(S(=O)(=O)NCCC(=O)Nc2cccc(S(N)(=O)=O)c2)cc1C` was -1.96%. The value for `O=C(/C=C/c1ccccc1)Nc1nnc(SCC(=O)c2ccc3ccccc3c2)s1` was -11.8%; that for `Nc1ncnc2c1ncn2[C@@H]1O[C@H](C(=O)N[C@@H](CCc2ccccc2)C(=O)NCC(=O)N2CCOCC2)[C@@H](O)[C@H]1O` was -8.65%.

Turning to `CCCCCCNC(=O)O[C@H]1CN(C(=O)OC(C)C)N(C(=O)OC(C)C)[C@@H]2CN(S(=O)(=O)c3ccc(C)cc3)C[C@]12O`, the activation is -6.88%. The value for `COc1ccc(C(=O)O/N=C(\N)c2ccccn2)cc1[N+](=O)[O-]` was 17%; that for `O=C(c1cc(-c2ccc(O)cc2)on1)N1CCOCC1` was 19.9%. As for `COC(=O)c1cc2c(c3c4cc(F)ccc4n(S(=O)(=O)c4ccccc4)c13)C(=O)N(Cc1ccccc1OC)C2`, the figure is -6.32%; as for `CCOc1ccc2cc(C#N)c(SCC(=O)OC)nc2c1`, 86% (active); as for `C=CCOc1cccc(C2C(C(=O)c3ccc(C)o3)=C(O)C(=O)N2CCN2CCOCC2)c1` (configuration not stated), -3.18%. As for `O=C(NC(=O)N1CCSCC1)c1c(Cl)cccc1Cl`, the figure is 31.3% (active); as for `Cc1cccc(-c2nc3ccc(C(=O)NCCN4CCN(C)CC4)cc3nc2-c2cccc(C)c2)c1`, 2.48%; as for `COc1ccc(C(=O)N2CCCCC2c2cc(C(=O)Nc3ccccc3)no2)cc1` (configuration not stated), -2.86%.

With `COc1cccc(/C=C/c2ccc3ccccc3n2)c1OC(C)=O`, the activation was -2.71%. The value for `O=C(CC(CC(=O)c1ccccc1)c1ccco1)c1ccccc1` was 0.593%. The value for `CC(=O)Nc1ccc(Nc2c3ccccc3nc3ccccc23)cc1` was -1.24%; that for `CCCC(=O)N1c2ccc(-c3csc(N)n3)cc2CC1C` (configuration not stated) was 56.5% (active); that for `COc1ccc(/C=N/NS(=O)(=O)c2ccc(NC(C)=O)cc2)cc1` was 0.428%. `Cc1cc(Cl)ccc1C(=O)C1CCCN(C(=O)c2ccc3c(c2)OCO3)C1` (configuration not stated): the activation is -2.01%. The value for `Cc1ccc(C(O)c2ncc(-c3ccccc3F)[nH]2)cc1F` (configuration not stated) was -2%; that for `CCCc1cc(C(=O)Nc2ccc(Cl)cn2)cs1` was 39.5% (active). The value for `O=C(c1ccc(N2CCCC2=O)cc1)N1CCN(c2ccc(C(F)(F)F)cc2[N+](=O)[O-])CC1` was -1.11%.

`Nc1ncnc2c1ncn2[C@@H]1O[C@H](C(=O)N[C@@H](CCc2ccccc2)C(=O)N2CCCN(Cc3cccs3)CC2)[C@@H](O)[C@H]1O`: the activation is 2.88%. As for `CCc1nc2ccc(C(=O)NC3CCN(Cc4ccccc4)CC3)cn2c1N(CC)CCOC`, the figure is -0.563%; as for `O=C(O)/C=C/C(=O)Nc1ccc(F)cc1F`, -1.57%.

With `c1ccc(C(=NNc2nc3ccccc3s2)c2ccccn2)cc1`, the activation was 5.23%.

`COC(=O)[C@]1(Cc2ccccc2)NC=C(C(=O)c2ccccc2)[C@@H]1c1cccc(OC)c1`: the activation was 2.93%. The value for `Nc1nc2c(ncn2[C@@H]2O[C@H](C(=O)N[C@H](Cc3ccccc3)C(=O)NCC3CCCCC3)[C@@H](O)[C@H]2O)c(=O)[nH]1` was -6.28%.

For `Cc1nc2cc(NC(=O)CSc3nc4c(C)cccc4cc3C#N)ccc2s1`, the activation is -2.44%. The value for `COc1ccc(-c2cc3ncccc3cn2)cc1` was 50.1% (active).

Take `CCN1CCCC1CNC(=O)c1ccc2c(c1)NC(=O)/C(=C\c1ccccc1F)S2` (configuration not stated): the activation was -0.637%.

With `CCCNC(=O)C1(C)CCN(Cc2csc(-c3ccc(Cl)cc3)n2)C1` (configuration not stated), the activation is -1.95%. As for `Cn1c(=O)c2cc(NC(=O)NCCc3cccs3)ccc2n1Cc1cccc(C(F)(F)F)c1`, the figure is -1.78%; as for `CCN(CC)C(=O)C1=C(C)N(Cc2ccc(F)cc2)C(=O)C(CC(=O)NCc2cccc3ccccc23)C1` (configuration not stated), -3.01%; as for `CCc1ccccc1NC(=O)CSc1nnc([C@@H](NC(=O)OC(C)(C)C)C(C)CC)o1` (some centres not stated), 31.4% (active).

As to `O=C(NCCOc1ccccc1)c1ccccc1F`, the activation is 2.79%. Regarding `O=c1oc2ccccc2cc1-c1csc(Nc2ccc(O)cc2)n1`, the activation is 48% (active). As for `CC(C)(C)CC(=O)Nc1nc(C(N)Cc2ccc(C(F)(F)F)cc2)cs1` (configuration not stated), the figure is -3.02%; as for `Cc1ccc(C(=O)NNC(=O)c2cccs2)cc1`, 6.9%.

On to `CCOC(=O)[C@]12CCCC=C1N(CCC1=CCCCC1)C(=O)[C@H](CC(=O)NCCCCc1ccccc1)C2`, for which the activation was -3.03%. For `O=C(NCCCn1ccnc1)c1ccccc1F`, the activation is -0.169%. As for `Cc1cc(OC(=O)NCCc2ccc(F)cc2)ccc1F`, the figure is 2.45%; as for `Clc1cccc(Cl)c1Cn1nnc(-c2cccs2)n1`, 32.4% (active); as for `O=C1Nc2ccccc2-n2nnnc2C1N1CCN(c2cccc(C(F)(F)F)n2)CC1` (configuration not stated), -4.31%. Regarding `COCc1[nH]nc2c1C(c1ccccc1)N(c1ccccc1)C2=O` (configuration not stated), the activation was -1.18%. As for `OC[C@@H]1CN(Cc2ccc(F)cc2)C[C@H](n2cnc3c(NC4CCCC4)ncnc32)O1`, the figure is -2.91%; as for `CCCCCCN1CCN(C2CN(Cc3cn(Cc4ccc(F)cc4)nn3)S(=O)(=O)C2)CC1` (configuration not stated), -5.62%; as for `CCOC(=O)N1CCC(Nc2c(NCCN3CCN(c4cccc(Cl)c4)CC3)c(=O)c2=O)CC1`, -0.679%.

As to `CCOC(=O)C1CCCN(C(=O)c2cc(-c3cccs3)oc2C)CC1` (configuration not stated), the activation is -1.53%. The value for `Cn1c(-c2ccc(C(F)(F)F)cc2)cc2onc(-c3ccccc3)c2c1=O` was 23.3%.

Regarding `Cc1ccc(NC(=O)Nc2cccnc2)cc1`, the activation is 8.59%. As for `O=C(O)c1cc(S(=O)(=O)N(Cc2ccccc2)c2ccccc2)ccc1Cl`, the figure is 1.67%; as for `CC(=O)Nc1ccc(C(=O)/C=C/c2ccc[nH]2)cc1`, 42.8% (active). The value for `C[C@@H]1ON(C)[C@H]2C[C@H]3c4cc(N5CCOCC5)ccc4CCN3C[C@@H]12` was -0.66%; that for `O=C(Nc1ccc2c(c1)OCCO2)C1CCCC1` was -15.2%. The value for `O=C(NCc1ccccc1)[C@H]1CCCN1C(=O)[C@H]1CCCN1C(=O)c1cc(F)cc(F)c1` was 0.924%.

For the compound `Cc1ccc(C(=O)Nc2nc3ccc(Cl)cc3s2)o1`, the activation is 36.2% (active). As for `Cc1[nH]n(C)c(=O)c1C(=O)c1c(-c2c(Cl)cccc2Cl)noc1C`, the figure is 4.17%. The value for `CC(=O)NC(c1cccs1)c1cc(Br)c2cccnc2c1O` (configuration not stated) was -2.66%; that for `Cc1cccc(C)c1Cn1c(C)c(C(=O)NCc2cccc(Cl)c2)sc1=O` was -7.17%.
